Molecules are shown by their SMILES. Several values for one entry are separate records, joined by “and”; a condition that tells them apart may be missing. Equal values may be shown once. Compounds without any hit were thinned out: in the full panel of roughly 83,000, 20% have a hit.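 Activity criterion: percent growth below 10, measured after cells in 96-well plates were exposed to a single compound concentration for 48 hours.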 Activity calls are given as the source filed them.

The first experiment deals with HOP-92 NSCLC. As to the kind of experiment: NCI-60 one-dose screen, 48 h (100 = growth as untreated, 0 = no growth, -100 = all killed). The conditions noted are these: 10 µM. The method, then: Growth inhibition of the HOP-92 human Non-Small Cell Lung tumor cell line is measured as a screen for anti-cancer activity. Cells are grown in 96 well plates and exposed to the test compound for 48 hours. Compounds are tested at a single concentration, which is 10^-5 M for most compounds. The reported endpoint is percent growth (GI% or GIPRCNT), where numbers from 0 - 100% represent growth inhibition, and numbers from -100% - 0 represent cell death. For example, a value of 40 represents 60% growth inhibition. A value of 0 means no net growth occurred over the course of the experiment. A value of -40 indicates 40% of cells at the beginning of the experiment died by the end of the experiment. A value of -100 means all cells are dead at the end of the experiment.
NCI-60 Human Tumor Cell Lines Screen was performed using the standard one-dose NCI protocol, which is described in more detail at https://dtp.cancer.gov/discovery_development/nci-60/default.htm.
Compounds with GIPRCNT values below 10 were considered active. Activity score was based on GIPRCNT using the following formula: […]
Score is 0 for GIPRCNT values of 100 or above, 50 for GIPRCNT values of 0, and 100 for GIPRCNT values of -100.
As to `CC(C)(C)c1cc(NC(=O)Cc2ccc(-c3cnc4cc(-c5cnn(CCN6CCOCC6)c5)ccc4n3)cc2)no1`, the growth is -3.35% (active).

Consider `O=C(O)c1sccc1O`, for which the growth is 66.9% (inactive). `CC1(C)OB(c2ccc(Cn3cc(F)c(=O)[nH]c3=O)cc2)OC1(C)C`: the growth is 98.3% (inactive).

The experiment is the same for the next values; noted with them: 10 µM unless noted.
Consider `CC1=C[C@H]2c3c(c(O)c(O)c4oc5cc(O)cc(O)c5c(=O)c34)[C@H](c3cc(O)c(O)c4oc5cc(O)cc(O)c5c(=O)c34)[C@H]2C(C)(C)C1`, for which the growth was -8.6% (active) and -43.8% (active). Same read-out and setting: next, `CC(=O)Nc1ccc2cc3ccc(NC(C)=O)cc3nc2c1`: 60.6% (inactive); `O=C(Nc1ccc([N+](=O)[O-])cc1Cl)c1cc(Cl)ccc1O`: -24.7% (active) and -11.7% (active); `Oc1ccccc1/C=N\NC(=S)N/N=C/c1ccccc1O`: 45.9% (inactive) and 62.4% (inactive). Still for that read-out and setting: next, `Cc1ccc(S(=O)(=O)Nc2nc3ccccc3nc2Nc2ccc3nsnc3c2)cc1`: 6.25% (active). Same read-out and setting: next, `CC(C)Oc1ccc2cc(-c3nn(CC4CCNCC4)c4ncnc(N)c34)ccc2c1`: 66.1% (inactive) and -1.47% (active). For `Clc1ccc(NC(Nc2ccc(Cl)cc2)C(Cl)(Cl)Cl)cc1`, the growth is 105% (inactive). Same read-out and setting: next, `CN(C)c1ccc2nc3ccc(N)cc3[n+](-c3ccccc3)c2c1`: -3.42% (active) and 38.1% (inactive); `O=C(O)CCCCc1ccc([N+](=O)[O-])cc1`: 77.5% (inactive) and 83.8% (inactive); `CCN(CC)CCCC(CNc1ccnc2cc(Cl)ccc12)c1ccc(Cl)cc1` (stereo not given): -51.5% (active) and -68.6% (active). On the same count and under the same terms, next, `CC(C)Cc1ccc(C(C)C(=O)NCc2ccc(Cn3c(=O)sn(CCCI)c3=O)cc2)cc1` (stereo not given): 73.6% (inactive) and -67.5% (active). As to `NC(=O)C1CC2C=CC1C2` (stereo not given), the growth was 101% (inactive) and 94.5% (inactive). `NC(=S)N/N=C(\c1ccc(Br)cc1)C1CC1`: the growth is 83.2% (inactive) and 92.7% (inactive).

`COc1cc2nc(N3CCC[C@@H](NC(=O)C4COc5ccccc5O4)C3)nc(N)c2cc1OC` (stereo not given in full): the growth was 87% (inactive) and 83% (inactive). Same read-out and setting: next, `CN(C)CCC(=O)c1ccc(Cl)cc1`: 86.4% (inactive) and 124% (inactive); `c1ccc2c(CC3=NCCN3)cccc2c1`: 82.3% (inactive) and 87.7% (inactive); `O=C1OC2(c3ccccc31)c1ccc(O)c(O)c1Oc1c2ccc(O)c1O`: 61.9% (inactive) and 120% (inactive). On to `CCN(CC)CCOc1ccc2c(c1)C(=O)c1cc(OCCN(CC)CC)ccc1-2`, for which the growth is 20% (inactive).

Regarding `COc1ccc(S(=O)(=O)N2CCOCC2)cc1NC(=O)c1[nH]c(C)c2c1CCCCC2=O`, the growth is 111% (inactive) and 27% (inactive). Turning to `O=C=NC(c1ccccc1)(c1ccccc1)c1ccccc1`, the growth was 110% (inactive). Same read-out and setting: next, `O=C(Oc1cccc(OC(=O)c2ccccc2)c1)c1ccccc1`: 73.7% (inactive) and 88.5% (inactive). Same read-out and setting: next, `CC(CN=Cc1ccccc1O)N=Cc1ccccc1O` (stereo not given): 85.4% (inactive); `O=C1C2=C(C(=O)c3ccccc31)C(O)(S(=O)(=O)O)C(O)(S(=O)(=O)O)C1N=CC=CC21` (stereo not given): -2.69% (active); `O=C(O)CN(CCN(CC(=O)O)CC(=O)O)CCN(CC(=O)O)CC(=O)O`: 103% (inactive) and 102% (inactive). On the same count and under the same terms, next, `CC(C)CNC(=O)c1ccccc1C(=O)NC1(C(=O)NCC(C)C)CCCC1`: 117% (inactive); `N#CCCOc1ccccc1`: 84.6% (inactive); `CN(C)c1ccc(/C=C(\C#N)c2ccccc2)cc1`: 53.9% (inactive) and 39.5% (inactive) and 14% (inactive). `CNC(=O)c1cc(Oc2ccc(NC(=O)Nc3ccc(Cl)c(C(F)(F)F)c3)cc2)ccn1`: the growth was -22.9% (active) and -30.7% (active).

As to `COc1ccccc1NC(=O)OCC#CCOC(=O)Nc1ccccc1OC`, the growth was 83.1% (inactive). On to `N=C1N=C(N)CS1`, for which the growth was 99.5% (inactive). In the case of `C/C(=N\NC(=O)c1ccncc1)c1ccccc1O`, the growth was 44.5% (inactive) and 36.7% (inactive). Consider `CN1CCN(CCC=C2c3ccccc3Sc3ccc(S(=O)(=O)N(C)C)cc32)CC1`, for which the growth was 29.4% (inactive). Same read-out and setting: next, `CCN(CC)CCC(CNc1ccnc2cc(Cl)ccc12)c1ccc(OC)cc1` (stereo not given): 47.3% (inactive) and 59.4% (inactive); `O=C(CN1CCN(c2cc3c(cc2F)c(=O)c(C(=O)O)cn3C2CC2)CC1)Nc1ccc(Cl)cc1`: 78.9% (inactive) and 87.2% (inactive).

Still in this experiment, the particulars now being: 30 µM.
On to `CC(C)(C)c1cc(NC(=O)Cc2ccc(-c3cnc4cc(-c5cnn(CCN6CCOCC6)c5)ccc4n3)cc2)no1`, for which the growth was -10.6% (active).

Staying with this experiment, now noted: 50 µM.
Take `CC1(C)OB(c2ccc(Cn3cc(F)c(=O)[nH]c3=O)cc2)OC1(C)C`: the growth was 33.2% (inactive).

Staying with this experiment, now noted: 100 µM.
In the case of `O=C(O)c1sccc1O`, the growth was 26.9% (inactive).

(Values after PubChem BioAssay (NCI).)
